The source of these data is PubChem BioAssay AID1159580 (chemical genetic matrix, 2015).

Out of some 5,500 compounds screened, about 2,000 (36%) were called active. About 18% were inconclusive and are not listed. The list shows a part of the results. A number with no mark means an inactive call. No stated cut-off is given here; in the data, active means normalized growth mostly below about 0.91 (no sharp cut-off); inconclusive means no clear call, values can overlap the other calls; inactive means mostly above about 0.92.

A short description of the assay: chemical genetic growth profiling, strain panel (AID 1159580).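 Further: tested at 20 µM; growth read once vehicle control cultures reached saturation at 30 °C; 1 = growth at the plate median or of vehicle wells; lower values mean less growth of the strain.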 Particulars: growth OD.
Setting [1] is: S. cerevisiae deletion strains, locus YAL013W, strain DEP1, hits give low values.
Where [2] appears, read: S. cerevisiae deletion strains, locus YGR078C, strain PAC10, hits give low values.
[3] abbreviates: S. cerevisiae deletion strains, locus YNL128W, strain TEP1, hits give low values.
The mark [4] stands for this setting: S. cerevisiae deletion strains, locus YNL322C, strain KRE1, hits give low values.
The mark [5] stands for this setting: S. cerevisiae deletion strains, locus YPL055C, strain LGE1, hits give low values.
[6] abbreviates: S. cerevisiae deletion strains, locus YPL241C, strain CIN2, hits give low values.
The mark [7] stands for this setting: S. cerevisiae deletion strains, locus YBR229C, strain ROT2, hits give low values.
Setting [8] is: S. cerevisiae deletion strains, locus YDL101C, strain DUN1, hits give low values.
The mark [9] stands for this setting: S. cerevisiae deletion strains, locus YDL134C, strain PPH21, hits give low values.
Setting [10] is: S. cerevisiae deletion strains, locus YDR150W, strain NUM1, hits give low values.
The mark [11] stands for this setting: S. cerevisiae deletion strains, locus YEL061C, strain CIN8, hits give low values.
Where [12] appears, read: S. cerevisiae deletion strains, locus YHR030C, strain SLT2, hits give low values.
Setting [13] is: S. cerevisiae deletion strains, locus YHR087W, strain rtc3, hits give low values.
The mark [14] stands for this setting: S. cerevisiae deletion strains, locus YJR043C, strain POL32, hits give low values.
Setting [15] is: S. cerevisiae deletion strains, locus YJR075W, strain HOC1, hits give low values.
Setting [16] is: S. cerevisiae deletion strains, locus YKL190W, strain CNB1, hits give low values.
Where [17] appears, read: S. cerevisiae deletion strains, locus YLR039C, strain RIC1, hits give low values.
Where [18] appears, read: S. cerevisiae deletion strains, locus YLR058C, strain SHM2 (second series), hits give low values.
Setting [19] is: S. cerevisiae deletion strains, locus YLR085C, strain ARP6, hits give low values.
The mark [20] stands for this setting: S. cerevisiae deletion strains, locus YLR262C, strain YPT6, hits give low values.
Setting [21] is: S. cerevisiae deletion strains, locus YML094W, strain GIM5, hits give low values.
[22] abbreviates: S. cerevisiae deletion strains, locus YMR219W, strain ESC1, hits give low values.
[23] abbreviates: S. cerevisiae deletion strains, locus YMR307W, strain GAS1, hits give low values.
Where [24] appears, read: S. cerevisiae deletion strains, locus YNL153C, strain GIM3, hits give low values.
Setting [25] is: S. cerevisiae deletion strains, locus YNL298W, strain CLA4 (second series), hits give low values.
Where [26] appears, read: S. cerevisiae deletion strains, locus YNR030W, strain Alg12, hits give low values.
Where [27] appears, read: S. cerevisiae deletion strains, locus YPR135W, strain CTF4, hits give low values.

Regarding `Cc1ccc(=O)n(-c2ccccc2)c1`, the normalized growth under setting [1] was 1; the normalized growth (S. cerevisiae deletion strains, locus YAL040C, strain CLN3, hits give low values) was 1.01; the normalized growth (S. cerevisiae deletion strains, locus YCL061C, strain MRC1 (second series), hits give low values) was 1; the normalized growth (S. cerevisiae deletion strains, locus YDR363W, strain ESC2, hits give low values) is 1; the normalized growth (S. cerevisiae deletion strains, locus YER002W, strain NOP16, hits give low values) was 0.975; the normalized growth under setting [2] is 1.02. Further, the normalized growth under setting [3] was 0.991; the normalized growth (S. cerevisiae deletion strains, locus YNL175C, strain NOP13, hits give low values) was 1; the normalized growth (S. cerevisiae deletion strains, locus YNL197C, strain WHI3, hits give low values) is 1.01; the normalized growth (S. cerevisiae deletion strains, locus YNL224C, strain SQS1, hits give low values) was 1.01; the normalized growth under setting [4] is 0.998; the normalized growth (S. cerevisiae deletion strains, locus YOR083W, strain WHI5 (second series), hits give low values) was 1.01. The normalized growth was 1.02 under setting [5] and 1 under setting [6].
`CC1=NN(c2cccc(S(N)(=O)=O)c2)C(=O)C1`: the normalized growth was 1.01 under setting [1]; 1 under setting [7]; 1.03 under setting [8]; 0.978 under setting [9]; 0.985 under setting [10]; 1 under setting [11]. Also, the normalized growth under setting [2] is 1; the normalized growth under setting [12] was 1.04; the normalized growth under setting [13] was 1.01; the normalized growth under setting [14] is 0.999; the normalized growth under setting [15] is 1.03; the normalized growth under setting [16] is 0.985. In addition, the normalized growth was 0.975 under setting [17]; 0.998 under setting [18]; 1.04 under setting [19]; 0.952 under setting [20]; 1.12 under setting [21]; 1.01 under setting [22]. Moreover, the normalized growth was 0.994 (S. cerevisiae deletion strains, locus YMR263W, strain SAP30, hits give low values); 1.04 under setting [23]; 0.977 under setting [3]; 1.01 under setting [24]; 1.01 under setting [25]; 1.01 under setting [4]. The normalized growth is 0.999 under setting [26], 1.03 under setting [5] and 1.08 under setting [27].
As to `CC(C)(C)C1=NN(c2ccccc2)C(=O)C1`, the normalized growth is, setting by setting: under setting [1], 0.973; under setting [7], 0.959; (S. cerevisiae deletion strains, locus YCL061C, strain MRC1, hits give low values) 0.966; under setting [8], 0.983; under setting [9], 0.975; under setting [10], 0.952. For the same molecule, the normalized growth reads like this: under setting [11], 0.994; under setting [2], 0.956; under setting [12], 0.863; under setting [13], 1; under setting [14], 1.01; under setting [15], 0.939. In addition, the normalized growth is, setting by setting: under setting [16], 0.956; under setting [17], 0.666 (active); under setting [18], 0.972; under setting [19], 0.637 (active); under setting [20], 0.707 (active); under setting [21], 0.984. Moreover, the normalized growth is 0.966 under setting [22]; 0.803 under setting [23]; 0.981 under setting [24]; 0.929 under setting [25]; 0.981 under setting [4]; 0.888 under setting [26]. For the same molecule, the normalized growth is, setting by setting: (S. cerevisiae deletion strains, locus YOL006C, strain TOP1, hits give low values) 0.808; under setting [5], 1.03; under setting [6], 0.89; under setting [27], 0.656; (S. cerevisiae strains, strain wild type, hits give low values) 0.884 (active).
